PubChem BioAssay (NCATS)
Values joined by “and” are separate entries in the source; they are usually repeats but may differ in a detail not shown here. Identical values can stand only once. Results filed as inconclusive are left out. Where a structure was tested more than once in an assay, its records may differ in their call. Active and inactive are the calls of the source. Unless noted, the call rests on the fitted dose curve; in most records, active means well fitted inhibition curve with a large enough effect; inconclusive means small, poorly fitted or top-dose-only effect; inactive means flat fitted curve, though single readings scatter.

Legend:
[1] = Drug repurposing screens with cells derived from glioblastoma tumor samples (AID 1345199); conditions: GBM patient neurospheres viability, ATP luminescence, 48 h; further: nearly all actives have a fitted effect of over 40% in size; further: potency means the concentration at half of the fitted maximal effect; on activity, negative = cell killing: on the % scale 0 is the no-effect control and ±100 the full control effect
How it was run: (§1)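 Four patient lines of CD133+ GBM neurospheres were screened at several concentrations; hits were retested in those lines plus three slower-growing GBM lines, using 48-hour treatment and ATP-based viability.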

[2] = test system: astro; experiment: as above; conditions: viability, ATP luminescence, 48 h; series mostly up to 45.9 µM
How it was run: as §1

[3] = molecular target: Nuclear receptor subfamily 1 group I member 2 (Rattus norvegicus) (UniProt Q9R1A7); experiment: qHTS assay for small molecule activators of the rat pregnane X receptor (rPXR) signaling pathway (AID 651751; call rule not given here; further: 0% is about no effect); conditions: rPXR reporter cells, luciferase (One-Glo), 24 h
Chain of Nuclear receptor subfamily 1 group I member 2 (Rattus norvegicus) (Q9R1A7 whole entry, looked up): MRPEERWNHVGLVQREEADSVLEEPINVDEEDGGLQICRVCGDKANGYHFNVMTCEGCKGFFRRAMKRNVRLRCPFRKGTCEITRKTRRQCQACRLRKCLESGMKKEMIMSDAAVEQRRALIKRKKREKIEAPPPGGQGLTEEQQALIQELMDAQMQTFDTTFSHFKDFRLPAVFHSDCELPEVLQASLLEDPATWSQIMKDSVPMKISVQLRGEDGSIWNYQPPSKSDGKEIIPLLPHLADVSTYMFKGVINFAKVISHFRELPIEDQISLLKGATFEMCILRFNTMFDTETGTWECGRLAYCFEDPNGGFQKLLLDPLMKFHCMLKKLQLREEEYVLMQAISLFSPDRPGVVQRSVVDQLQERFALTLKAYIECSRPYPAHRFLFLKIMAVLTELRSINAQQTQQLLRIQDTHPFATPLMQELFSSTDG

[4] = qHTS assay for small molecule activators of the human pregnane X receptor (PXR) signaling pathway (AID 720659; call rule not given here; further: 0% is about no effect); conditions: DPX-2 HepG2 CYP3A4-luciferase, 24 h; series mostly up to 92.3 µM
[5] = at 45.9 µM (top of the series), tumour line B
[6] = at 45.9 µM (top of the series), tumour line D
[7] = at 46 µM (top of the series), tumour line A
[8] = at 46.1 µM (top of the series), tumour line C
[9] = at 91.6 µM (top of the series), tumour line B
[10] = at 99.2 µM (top of the series), tumour line C
[11] = at 20 µM (top of the series), tumour line C
[12] = at 21.2 µM (top of the series), tumour line B
[13] = at 21.2 µM (top of the series), tumour line D
[14] = at 21.3 µM (top of the series), tumour line A

Clc1ccc(Cl)cc1
inactive: activity, negative = cell killing [1, 5] -3.79% | activity, negative = cell killing [1, 6] -0.0641% | activity, negative = cell killing [1, 7] -16.3% | activity, negative = cell killing [1, 8] -0.658% | Potency [2]

CCNC(C)Cc1cccc(C(F)(F)F)c1 (configuration not stated)
inactive: activity, negative = cell killing [1, 5] -2.98% | activity, negative = cell killing [1, 6] -5.81% | activity, negative = cell killing [1, 7] -19.5% | activity, negative = cell killing [1, 8] -4.96% | Potency [2]

Cc1ccccc1-n1c(C)nc2ccccc2c1=O
inactive: activity, negative = cell killing [1, 5] -8.69% | activity, negative = cell killing [1, 6] -13.3% | activity, negative = cell killing [1, 8] -24.2% | activity, negative = cell killing [1, 9] -8.55% | activity, negative = cell killing ([1]; at 91.6 µM (top of the series), tumour line D) -15.5% | activity, negative = cell killing [1, 10] -4.7% | Potency [2]
active: Potency ([1]; tumour line A) 44.7 µM

CN1c2ccccc2C(NCCCCCCC(=O)O)c2ccc(Cl)cc2S1(=O)=O (configuration not stated)
inactive: activity, negative = cell killing [1, 5] -13.7% | activity, negative = cell killing [1, 6] 2.81% | activity, negative = cell killing [1, 7] -22.5% | activity, negative = cell killing [1, 8] -20.5%

CN1[C@H]2CC[C@@H]1[C@@H](C(=O)O)[C@@H](OC(=O)c1ccccc1)C2
inactive: activity, negative = cell killing [1, 5] -13.9% | activity, negative = cell killing [1, 6] -11.4% | activity, negative = cell killing [1, 7] -27% | activity, negative = cell killing [1, 8] -10.2% | activity, negative = cell killing [1, 10] -6.57% | activity, negative = cell killing ([1]; at 108 µM (top of the series), tumour line A) -26.2% | activity, negative = cell killing ([1]; at 108 µM (top of the series), tumour line B) -7.59% | activity, negative = cell killing ([1]; at 108 µM (top of the series), tumour line D) -7.94% | Potency [2]

O[C@H]1[C@H]2[C@H](O)CCCN2C[C@H]1O
inactive: activity, negative = cell killing [1, 5] 0.771% | activity, negative = cell killing [1, 6] -7.2% | activity, negative = cell killing [1, 7] -40.5% | activity, negative = cell killing [1, 8] -19.9% | Potency [2]

CCC1(c2ccccc2)C(=O)NC(=O)NC1=O
inactive: activity, negative = cell killing [1, 5] -10.3% | activity, negative = cell killing [1, 6] 2.64% | activity, negative = cell killing [1, 7] -5.16% | activity, negative = cell killing [1, 8] 3.61% | Potency [2]

COC1=CC=C2[C@H]3Cc4ccc(OC)c5c4[C@@]2(CCN3C)[C@H]1O5
inactive: activity, negative = cell killing [1, 11] -9.82% | activity, negative = cell killing [1, 12] -2.9% | activity, negative = cell killing [1, 13] -4.5% | activity, negative = cell killing [1, 9] -4.24% | activity, negative = cell killing [1, 10] 12% | Potency [2]
active: Potency ([1]; tumour line A) 35.5 µM | Potency ([1]; tumour line D) 35.5 µM

S=C(S)N1CCNCC1
inactive: activity, negative = cell killing [1, 5] -3.67% | activity, negative = cell killing [1, 6] -4.89% | activity, negative = cell killing [1, 7] -30% | activity, negative = cell killing [1, 8] -13.9% | Potency [2]

FC(F)OC(F)(F)C(F)Cl (configuration not stated)
inactive: activity, negative = cell killing [1, 5] -9.16% | activity, negative = cell killing [1, 6] 6% | activity, negative = cell killing [1, 7] -21% | activity, negative = cell killing [1, 8] -2.93% | Potency [2]

C[C@]12C=CC(=O)C=C1CC[C@@H]1[C@@H]2CC[C@]2(C)OC(=O)CC[C@@H]12
inactive: activity, negative = cell killing [1, 5] -3.73% | activity, negative = cell killing [1, 6] -7.84% | activity, negative = cell killing [1, 7] -28.6% | activity, negative = cell killing [1, 8] 1.2% | Potency [2]

CC(C)(O)[C@@H]1[C@H]2OC(=O)[C@@H]1[C@]1(O)C[C@H]3O[C@]34C(=O)O[C@H]2[C@]14C
inactive: activity, negative = cell killing [1, 5] -2.1% and -10.8% | activity, negative = cell killing [1, 6] 11.7% and -21% | activity, negative = cell killing [1, 7] -37.4% and -27.2% | activity, negative = cell killing [1, 8] -9.46% and -22% | Potency [2]

C[N+]1([O-])[C@@H]2CC[C@H]1CC(OC(=O)C(CO)c1ccccc1)C2 (some centres not stated)
inactive: activity, negative = cell killing [1, 11] -19.4% | activity, negative = cell killing [1, 12] -4.66% | activity, negative = cell killing [1, 13] -20.9% | activity, negative = cell killing [1, 14] -44.8% | activity, negative = cell killing [1, 5] -7.07% | activity, negative = cell killing [1, 6] 8.25% | activity, negative = cell killing [1, 8] 21.1% | Potency [2]

O=C1C2CC=CCC2C(=O)N1SC(Cl)(Cl)Cl (configuration not stated)
active: Potency ([1]; tumour line A) 7.08 µM | Potency ([1]; tumour line B) 20 µM | Potency ([1]; tumour line D) 11.2 µM
inactive: activity, negative = cell killing [1, 8] -4.36%

C[N+]1([O-])[C@@H]2CC(OC(=O)[C@H](CO)c3ccccc3)C[C@H]1[C@@H]1O[C@@H]12 (some centres not stated)
inactive: activity, negative = cell killing [1, 11] 3.96% | activity, negative = cell killing [1, 12] 5.23% | activity, negative = cell killing [1, 13] -9% | activity, negative = cell killing [1, 5] -10.9% | activity, negative = cell killing [1, 6] -17.4% | activity, negative = cell killing [1, 8] 30.8% | Potency [2]

CC(=O)OCC(=O)[C@H]1CC[C@H]2[C@@H]3CC[C@H]4C[C@H](O)CC[C@]4(C)[C@H]3C(=O)C[C@]12C
inactive: activity, negative = cell killing [1, 11] -20.2% | activity, negative = cell killing [1, 12] -4.33% | activity, negative = cell killing [1, 13] 0.678% | activity, negative = cell killing [1, 14] -6.64% | Potency [2]

CC(C)CCON=O
inactive: activity, negative = cell killing [1, 5] 0.0037% | activity, negative = cell killing [1, 6] -3.58% | activity, negative = cell killing [1, 7] -24.7% | activity, negative = cell killing [1, 8] 2.53% | Potency [2] | max response [3] 1.54% | outcome [4]

NCC[C@H](O)C(=O)N[C@@H]1C[C@H](N)[C@@H](O[C@H]2O[C@H](CN)[C@@H](O)[C@H](O)[C@H]2N)[C@H](O[C@@H]2O[C@H](CO)[C@@H](O)[C@H]2O)[C@H]1O
inactive: activity, negative = cell killing [1, 11] -6.64% | activity, negative = cell killing [1, 12] -8.33% | activity, negative = cell killing [1, 13] -11.1% | activity, negative = cell killing [1, 14] -21.7% | Potency [2]

CCCCCl
inactive: activity, negative = cell killing [1, 5] -5.4% | activity, negative = cell killing [1, 6] -17.7% | activity, negative = cell killing [1, 7] -20.4% | activity, negative = cell killing [1, 8] 7.44% | Potency [2] | max response [3] -2.58% | outcome [4]
